This note sets out measurements from the supplement of paper PMC10723795.

Structures are written as SMILES. ± gives the standard deviation of the averaged measurements.

The test has as its system RPE1. Nature of the test: nucleolar normality score relative to DMSO (fraction of DMSO control); RPE1 is a non-cancer human cell line; higher = more normal nucleoli (less nucleolar stress). The method, then:
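Selected screen hits were validated in hTERT lines (BJ5TA, CHON-002, RPE1) and cancer lines (DLD1, HCT116). Cells were immunostained for nucleolin and UBF and the nucleolar normality score was measured per field of view, with 4 fields per drug. Scores are normalized to each cell line's own DMSO control. Dose and time are not stated for this panel.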
In the case of `CC[C@@]1(O)C(=O)OCc2c1cc1n(c2=O)Cc2cc3ccccc3nc2-1` [Camptothecin], the nucleolar normality score was found to be 0.413 ± 0.024.
